Among all 340,000 compounds or so, about 470 (0.14%) were called active.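 How the source made its calls: active means mean activation of 30% or more, with every replicate also reaching 30%; inconclusive means mean activation of 30% or more but some replicate falls short; inactive means the rest.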 This excerpt belongs to a sample that is enriched for actives.
Assay: small molecules raising miR-122 sensor signal – cell-based, Huh7 psiCHECK-miR122, Renilla luciferase, single point, primary screen (AID 623901);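 further: 0% = median of neutral control wells and 100% = median of positive control wells; higher luciferase signal means stronger suppression of miR-122 activity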
Details: 48 h, at 12.5 µM, active compounds read high
In the case of `CCCC(=O)Nc1ccc2c(c1)C(=O)N(C)[C@H]1CC[C@@H](CC(=O)NCc3cccc(F)c3)O[C@H]1CO2`, the activation is reported as -120% (inactive). With `CO[C@@H]1CN(C)C(=O)c2cc(NS(=O)(=O)CC(F)(F)F)ccc2OC[C@H](C)N(C)C[C@H]1C` the activation was -2.27% (inactive). With `CCN1CCN(C(c2cccnc2)c2cc(Cl)c3cccnc3c2O)CC1` (centres undefined) the activation was 49.7% (active). With `CCC(=O)Nc1ccc2c(c1)OC[C@H](C)N(Cc1ccccc1F)C[C@H](C)[C@@H](OC)CN(C)C2=O` the activation was 3.89% (inactive). For `CNC[C@@H]1Oc2cc(-c3ccccc3OC)ccc2S(=O)(=O)N([C@@H](C)CO)C[C@H]1C`, the activation was -2.47% (inactive). For `C[C@H](CO)N1C[C@H](C)[C@H](CN(C)Cc2ccccn2)Oc2ncc(C#CCc3ccccc3)cc2C1=O`, the activation was -4.42% (inactive). For `C[C@H](CO)N1C[C@H](C)[C@@H](CN(C)C(=O)Cc2cccnc2)Oc2ncc(-c3ccncc3)cc2C1=O`, the activation was -1.97% (inactive). In the case of `CCC(=O)N(C)C[C@@H]1Oc2cc(C#Cc3cccnc3)ccc2S(=O)(=O)N([C@H](C)CO)C[C@@H]1C`, the activation is reported as -5.93% (inactive). In the case of `C[C@@H]1CN([C@@H](C)CO)C(=O)c2cc(-c3ccc(F)cc3)cnc2O[C@@H]1CN(C)Cc1ccc(C(=O)O)cc1`, the activation is reported as 1.12% (inactive). With `CC(C)CNS(=O)(=O)c1ccc(OCC(=O)Nc2ccc3c(c2)OCO3)c(Cl)c1` the activation was -303% (inactive). For `COc1ccc(S(=O)(=O)Nc2ccc(F)cc2)c(C)c1C`, the activation was -231% (inactive). For `O=C(CC(F)(F)F)N1C[C@H]2[C@@H](c3ccccc31)[C@H](CO)N2C(=O)Cc1cccnc1`, the activation was 33.3% (active). In the case of `CO[C@H]1CN(C)C(=O)c2ccc(NC(=O)C3CCC3)cc2OC[C@@H](C)NC[C@H]1C`, the activation is reported as 2.77% (inactive). With `O=C(Nc1cc(F)ccc1F)N1C[C@H]2[C@@H](c3ccccc31)[C@@H](CO)N2C(=O)c1ccccc1` the activation was -133% (inactive). For `N=c1c2c(-c3ccccc3)c(-c3ccccc3)n(Cc3ccccc3)c2ncn1CCCO`, the activation was 42.7% (active). For `C/C=C/c1ccc2c(c1)O[C@H](CN(C)C(=O)Nc1ccc(OC)cc1)[C@@H](C)CN([C@H](C)CO)S2(=O)=O`, the activation was -21.8% (inactive). For `Cc1ccc(-c2cnc3c(c2)C(=O)N([C@@H](C)CO)C[C@@H](C)[C@H](CN(C)Cc2ccccc2F)O3)cc1`, the activation was -34.6% (inactive). With `CCCNc1ncnc2sc(C)c(C)c12` the activation was -122% (inactive). For `C[C@H](CO)N1C[C@H](C)[C@H](CN(C)CC2CCCCC2)Oc2c(NC(=O)c3cnccn3)cccc2C1=O`, the activation was -119% (inactive). In the case of `Cn1cnc(CCNC(=O)C[C@@H]2CC[C@@H]3[C@H](COC[C@@H](O)CN3C(=O)Nc3ccccc3)O2)c1`, the activation is reported as 4.36% (inactive). With `Cc1noc(C)c1NC(=O)N(C)C[C@@H]1Oc2cc(C#CCC(C)C)ccc2S(=O)(=O)N([C@H](C)CO)C[C@@H]1C` the activation was -3.73% (inactive).

From PubChem BioAssay AID623901 (Broad Institute, 2012)
